Measurements reported in PubChem BioAssay (EPA / NIEHS).
The source made the active and inactive calls. Rule for the calls: active = hit-call score of the fitted dose curve at least 0.9, where 1 is the maximum; inactive = score below 0.9.

Each molecule was assayed on Glutamate-cysteine ligase catalytic (GCLC), GCLC (gene 2729) (assay: LTEA_HepaRG_GCLC: Life Technologies and Expression Analysis (LTEA) Assay for Glutamate-cysteine ligase catalytic (GCLC) using HepaRG (AID 2283498)). Settings: mRNA level, 48 h; actives raise or lower the signal.
Protocol: LTEA_HepaRG is a cell based, multiplexed-readout assay that uses HepaRG, a human liver cell line, with measurements taken at 48 hours after chemical dosing on a 96-well plate.LTEA_HepaRG_GCLC is one of 102 assay component(s) measured in the LTEA HepaRG cell culture assay. It is a marker of Oxidative Stress.Data from the assay component LTEA_HepaRG_GCLC was analyzed into 1 endpoint. This assay endpoint, LTEA_HepaRG_GCLC, was analyzed with bidirectional fitting relative to DMSO as the negative control and baseline of activity. Using a type of inducible reporter, measures of mRNA induction for gain or loss-of-signal activity can be used to understand regulation of transcription factor activity. To generalize the intended target to other relatable targets, this assay endpoint is annotated to the ligase intended target family, where the subfamily is C-N ligase.
A total of 1060 chemcials from the ToxCast library were tested in eight-point concentration-response experiments. Cell culture and cytotoxicity assays were conducted at Thermo Fisher Scientific's Custom Services facility (Madison, WI). A single lot of human HepaRG cells (Thermo Fisher Scientific, Frederick, MD) was used for the cell culture experiments. 96-well format collagen type I coated plates of human HepaRG cells were prepared using established methods. Briefly, cryopreserved HepaRG cells were thawed, plated at a density of approximately 100,000 cells/well in HepaRG Thaw, Plate, and General Purpose media (HPRG770, Thermo Fisher Scientific), and incubated for 48 hours. 0.5% DMSO was selected as vehicle control to balance the requisite need of DMSO in HepaRG cultures to maintain differentiation (for example, baseline metabolism, proportions of hepatocytes vs. cholangiocytes), while enabling further hepatic receptor pathway activation (for example, PXR and CAR) in response to chemical exposure. 48 hours after plating, the culture medium was replaced with HepaRG Serum-Free Incudtion Media. Cells were exposed to each test chemical in duplicate and maintained in CO2 incubators for another 48 hours. Chemical plates were thawed to room temperature and 200x concentrations of treatment groups were prepared. 8-point conentration-reponse curves were made with the highest exposure at 100 uM, followed by half-log dilutions, all in 0.5% DMSO. Each test plate contained variouse controls, induction positive controls (1mM phenobarbital), cytotoxicity positive controls ([…] aflatoxin B1), vehicle controls (0.5% DMSO), and total lysis controls (0.5% DMSO). Cell morphology images were taken using an Essen IncuCyte FLR automated microscope, with six 96-well plates imaged in about 24 minutes. Images were captured and exported and JPEG files. Spent culture media was transfered to black-well plates for the LDH assay, and remaining media was sorted at -80 C for later use. Cells were treated with RLT buffer and frozen until shipped for gene expression analysis. Total RNA was isolated from the cell suspension in 75 uL of Buffer RLT (Qiagen, Germantown, MD 20874) by Quintiles/Expression Analysis (Durham, NC) using a custom isolation procedure. Total RNA from each plate well was transferred to a preamplification plate. Fluidigm's 96.96 Dynamic ArrayTM (Fluidigm, Amsterdam, the Netherlands) technology was used for gene expression analyses by quantitative reverse transcription polymerase chain reaction (qRT-PCR, performed by Quintiles/Expression Analysis, Durham, NC)89. Standard TaqManTM Assays (Applied Biosystems/ThermoFisher Scientific, Foster City, CA) were used to assess the expression of 93 genes selected based on their selectivity and sensitivity to important hepatic receptors known to be modulated by environmental chemicals; importance in human hepatocyte functionality; and hepatotoxicity. […]
For `CCOc1ccc2c(c1)C(C)=CC(C)(C)N2`, the outcome was “inactive”.
`Nc1ccc(S(=O)(=O)c2ccc(N)cc2)cc1` was tested, and the outcome was “inactive”.
`CC1=C(/C=C/C(C)=C/C=C/C(C)=C/CO)C(C)(C)CCC1` was tested, and the outcome was “inactive”.
`Cc1ccccc1Cl` was tested, and the outcome was “inactive”.
With `O=[N+]([O-])C(CO)(CO)CO` the outcome was “inactive”.
For `CCOC(=O)C(C)(C)Oc1ccc(Cl)cc1`, the outcome was “inactive”.
With `CCCCCCCCCCCC(=O)OC` the outcome was “inactive”.
With `CC(C)(C)c1cc(O)c(C(C)(C)C)cc1O` the outcome was “inactive”.
With `CC(=O)OCCOCCOCCOC(C)=O` the outcome was “inactive”.
With `NS(=O)(=O)c1cc2c(cc1Cl)NCNS2(=O)=O` the outcome was “inactive”.
In the case of `CCCCC(CC)COC(=O)CC(C(=O)OCC(CC)CCCC)S(=O)(=O)O` (stereo not given), the AC50 is reported as 94.6 µM (active).
With `CCCCCCC(=O)OCC` the outcome was “inactive”.
For `OC[C@@H](O)[C@@H](O)[C@H](O)[C@H](O)CO`, the outcome was “inactive”.
In the case of `Cc1ccc(Cl)cc1`, the outcome is reported as “inactive”.
In the case of `Oc1ccc2ccccc2c1N=Nc1ccccc1`, the AC50 is reported as 5.52 µM (active).
`O=C(N[C@@H](Cc1ccccc1)[C@@H](O)C(=O)N1C[C@@H](O)[C@@H](O)C1)c1cc2cc(Cl)ccc2[nH]1` was tested, and the outcome was “inactive”.
For `NCC1(Cc2noc(=O)[nH]2)CCCCC1`, the outcome was “inactive”.
In the case of `CCCCCCCC=O`, the outcome is reported as “inactive”.
In the case of `CC(CO)OC(C)CO` (stereo not given) (tested in a mixture with another compound), the outcome is reported as “inactive”.
For `Nc1nc(N)c2nc(CNc3ccc(C(=O)N[C@@H](CCC(=O)O)C(=O)O)cc3)cnc2n1`, the outcome was “inactive”.
In the case of `Cc1ccc2ncccc2c1`, the outcome is reported as “inactive”.
`COc1cc(C=O)ccc1O` was tested, and the outcome was “inactive”.
For `CCCCCCOCCO`, the outcome was “inactive”.
`FC(F)(F)C(F)(F)C(F)(F)C(F)(F)C(F)(F)C(F)(F)CCI` was tested, and the outcome was “inactive”.
In the case of `CC1(C)NC(=O)NC1=O`, the outcome is reported as “inactive”.
`COCCOCCOC` was tested, and the AC50 was 2.1 µM (active).
For `COc1cc(S(=O)(=O)O)c(C)cc1N=Nc1c(O)ccc2cc(S(=O)(=O)O)ccc12`, the outcome was “inactive”.
For `CCCCCCCCCCCCCCCCCC(=O)O`, the outcome was “inactive”.
For `CCCCOC(=O)CCCCCCCCC(=O)OCCCC`, the outcome was “inactive”.
With `CC1(C)CC(N=C=O)CC(C)(CN=C=O)C1` (stereo not given) the outcome was “inactive”.
With `Cc1ccc(C)c(C)c1` the outcome was “inactive”.
In the case of `CCCCc1ccc2c(n1)[C@@H](c1ccc(OC)cc1C[C@H](C)C(=O)O)[C@H](C(=O)O)[C@H]2c1ccc2c(c1)OCO2`, the outcome is reported as “inactive”.
For `COCCOC[C@H](CC1(C(=O)NC2CCC(C(=O)O)CC2)CCCC1)C(=O)Oc1ccc2c(c1)CCC2` (stereo not given in full), the outcome was “inactive”.
With `Cc1c(C(=O)O)c(O)cc2c1C(=O)c1c(O)c([C@@H]3O[C@H](CO)[C@@H](O)[C@H](O)[C@H]3O)c(O)c(O)c1C2=O` the outcome was “inactive”.
`Nc1ccc2c(c1)C(=O)c1ccccc1C2=O` was tested, and the outcome was “inactive”.
`CCc1c(C(=O)NN2CCCCC2)nn(-c2ccc(Cl)cc2Cl)c1-c1ccc(Br)cc1` was tested, and the AC50 was 50 µM (active).
With `Oc1ccc2c(c1)OC[C@@H](N1CCC(O)(c3ccc(F)cc3)CC1)[C@H]2O` the outcome was “inactive”.
In the case of `CCCCN(CCCC)CCCC`, the outcome is reported as “inactive”.
`Clc1cc(Cl)c(Cl)cc1Cl` was tested, and the outcome was “inactive”.
With `Cc1ccc(C)c(O)c1C` the outcome was “inactive”.
